SARS 3CLpro inh: SARS-CoV 3CLpro protease inhibition; hit rate 0.14% among 290,000; inhibition, % at 6 µM; recombinant SARS-CoV 3CLpro, quenched FRET peptide cleavage; AID 1706; P0C6X7; in the data active = inhibition above about 12%
Vc quorum ag: inducers of Vibrio cholerae quorum light production without autoinducers. V. cholerae BH1578 lux reporter, luminescence, 6 h. activation, % at 18.7 µM. hit rate 0.16% among 350,000. AID 588436; in the data active = activation mostly above about 9.7%, no sharp cut-off
BJeLR lethal: kills HRASV12-expressing BJeLR cells | AID 1554 | inhibition, % (no concentration beside the values) | BJeLR (HRASV12) viability, CellTiter-Glo ATP luminescence, 48 h | hit rate 0.17% among 300,000; in the data active = inhibition above about 50%
PfHsp40 rescue: rescue of PfHsp40-mediated yeast toxicity; hit rate 0.68% among 340,000; growth rescue, % at 12.5 µM; S. cerevisiae expressing PfHsp40, growth rescue, ATP luminescence; in the data active = growth rescue above about 28%, passing the limit was not always enough;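 note: yeast W303a lacking pdr1 and pdr3 grown in galactose medium; growth measured after three days at 30 °C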
MazF activator: activators of E. coli MazEF toxin-antitoxin RNase. P0AE70. FAM/BHQ RNA-DNA oligo cleavage fluorescence, 5 h. activation, % at 20 µM. hit rate 0.32% among 350,000; in the data active = activation above about 50%
Target sequence (P0AE70 whole entry, looked up): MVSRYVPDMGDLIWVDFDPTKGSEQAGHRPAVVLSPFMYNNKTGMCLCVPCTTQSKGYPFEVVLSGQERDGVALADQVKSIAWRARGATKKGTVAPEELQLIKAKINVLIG
VHR inh abs: blocks human VHR1 dual specificity phosphatase; P51452; recombinant VHR phosphatase, pNPP absorbance; inhibition, % at 13.3 µM; hit rate 0.52% among 290,000; in the data active = inhibition above about 50%
Target sequence (P51452 whole entry, looked up): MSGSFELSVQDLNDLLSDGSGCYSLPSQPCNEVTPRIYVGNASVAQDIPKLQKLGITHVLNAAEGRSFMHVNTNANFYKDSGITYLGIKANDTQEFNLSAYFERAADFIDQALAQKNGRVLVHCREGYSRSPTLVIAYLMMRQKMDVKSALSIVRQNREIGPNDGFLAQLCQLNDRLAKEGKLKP
* hit, by the source's call; i = inactive; . = not tested or not shown. Compounds with a hit are over-represented: about 1.7% of the library has one in this group of screens.

SMILES	SARS 3CLpro inh	Vc quorum ag	BJeLR lethal	PfHsp40 rescue	MazF activator	VHR inh abs
c1ccc2c(c1)oc1c(-c3ccc4nccn4c3)cccc12	.	0	.	.	.	.
COc1ccc(CC(C)NCC(O)c2ccc(O)c(NC=O)c2)cc1 (configuration not stated)	.	-4	.	6	5	.
CCn1c(=O)n(CC)c2cc(N3CCCC3)c(NC(=O)c3c(F)cccc3F)cc21	4	i	-1	-1	-24	57*
O=[N+]([O-])c1ccc(S(=O)(=O)NN=C2CCCCC2)cc1	.	i	.	-1	119*	.
O=C(N/N=C/c1cccc([N+](=O)[O-])c1)c1cccc2cc[nH]c12	3	0	0	-1	18	52*
Clc1cccc(CON/C=N/c2ncnc3sccc23)c1	5	i	2	812*	-4	37
Cc1ccc(NC(=O)CN2CCC(C(=O)c3ccc(F)cc3)CC2)cc1	-2	4	-9	0	1	8
O=C(O)c1ccc(N/N=C/c2ccc(F)c(F)c2)cc1	3	0	3	147*	1	-5
COc1ccc(NC(=O)COC(=O)c2cc(=O)c3ccccc3o2)cc1OC	.	i	.	5	4	.
Cc1cc2ccccn2c1C(=O)c1ccc(N/N=C/c2ccc(C(=O)O)cc2)c([N+](=O)[O-])c1	3	i	.	0	-28	83*
COc1ccc(N(C)S(=O)(=O)c2cccc(C(=O)OCC(=O)N3CC(C)CC(C)C3)c2)cc1 (configuration not stated)	.	i	.	3	2	.
COc1ccc(CCNC(=O)COc2ccc([N+](=O)[O-])cc2)cc1	4	0	-13	-1	6	26
CCOc1ccc2ccccc2c1/C=N/NC(=O)CNC(=O)C(c1ccccc1)c1ccccc1	-1	0	-5	0	-7	52*
CCOc1cc(/C=C\[N+](=O)[O-])ccc1OCC(=O)N1CCOCC1	1	-1	9	35*	-6	-1
COc1cccc(N2CCN(c3nc(-c4ccccc4C)cc(=O)[nH]3)CC2)c1	2	i	6	108*	-6	-1
O=C(NC1=NCCS1)c1ccccc1Cl	4	i	-10	0	5	2
CC1Cc2ccccc2N1C(=O)C1CCCN(S(=O)(=O)c2cccc3nsnc23)C1 (configuration not stated)	12*	2	-10	1	-4	35
CC(C)(C)c1ccc(C(=O)NNC(=S)NC(=O)c2cccnc2)cc1	6	22	13	109*	5	7
CCOC(=O)C1=C(O)/C(=C/c2ccc(-c3ccccc3C(=O)O)o2)SC1=Nc1ccc(C)cc1	.	i	.	1	-40	.
C[C@H](CO)N1C[C@H](C)[C@@H](CN(C)C(=O)Oc2ccccc2)OCc2cn(nn2)CCCC1=O	.	0	.	.	2	.
CCOC(=O)/C(=C\c1cccnc1)C(=O)c1cc(C(C)=O)c(Nc2ccccc2)s1	6	0	53*	0	-3	-2
CCOc1cc(C(C(=O)NCC2CCCO2)N(C(=O)Cn2nnc3ccccc32)c2ccc(OC)c(OC)c2)ccc1O (configuration not stated)	0	-1	-6	-1	-8	-2
CNc1nc(-c2cccc(C(=O)N(C)C)c2)cn2ccnc12	.	i	.	.	.	.
O=C(Nc1ccc(Cl)cn1)Nc1ccc(Cl)cn1	3	0	-2	0	-19	17
N#CSCC(=O)c1cccc2ccccc12	2	0	.	146*	-6	-8
Clc1ccc(-c2ccc(SCc3ccccn3)nn2)cc1	1	i	-4	0	0	28
Cc1nn2c(NCc3ccccn3)cc(C(C)C)nc2c1-c1ccccc1	2	-1	-10	37*	-4	9
CC(=O)Nc1cccc(-c2ccnc3c2CC(C)(C(=O)Nc2cccc(C(C)=O)c2)O3)c1 (configuration not stated)	.	0	.	.	.	.
CC(CCc1ccccc1)NC(=O)C(=O)N1CCOCC1 (configuration not stated)	0	-1	-5	-2	6	11

From PubChem
